In this test the target is T1, Aspartate--tRNA(Asp/Asn) ligase (Mycobacterium tuberculosis (strain ATCC 25618 / H37Rv)) (UniProt P9WFW3).
T1 sequence (whole entry): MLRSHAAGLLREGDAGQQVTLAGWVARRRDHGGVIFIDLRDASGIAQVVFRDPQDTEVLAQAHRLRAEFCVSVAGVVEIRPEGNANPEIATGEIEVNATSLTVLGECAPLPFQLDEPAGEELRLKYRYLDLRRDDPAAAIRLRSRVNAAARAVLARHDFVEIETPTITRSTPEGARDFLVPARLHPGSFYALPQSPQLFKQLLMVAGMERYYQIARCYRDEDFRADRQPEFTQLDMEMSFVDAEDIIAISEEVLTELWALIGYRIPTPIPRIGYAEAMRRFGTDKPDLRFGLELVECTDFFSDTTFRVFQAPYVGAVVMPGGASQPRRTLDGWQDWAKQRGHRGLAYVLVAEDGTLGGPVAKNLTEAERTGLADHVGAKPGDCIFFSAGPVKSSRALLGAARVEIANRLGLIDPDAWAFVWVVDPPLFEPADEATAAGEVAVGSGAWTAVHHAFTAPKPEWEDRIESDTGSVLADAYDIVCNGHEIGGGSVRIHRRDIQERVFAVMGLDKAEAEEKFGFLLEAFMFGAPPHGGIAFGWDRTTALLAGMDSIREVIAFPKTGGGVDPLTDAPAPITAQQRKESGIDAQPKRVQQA
The test can be described thus: Assay for Asp RNA synthetase-1 from Mycobacterium tuberculosis. It is filed as functional. Also on record: scale not given: in the data most compounds retested in dose-response had high values. The conditions noted are these: 30 µM.
For `Cc1ccc(C(=O)NC2CCN(C(=O)Nc3ccccn3)CC2)o1`, the Percent Effect is 5.16%.
As to `c1cncc(CN2CCc3ncnc(C4CCOC4)c3CC2)c1` (stereo not given), the Percent Effect stood at 3.1%.
Turning to `CS(=O)(=O)N1CC[C@H]2C[C@@H](C(=O)N3CCOCC3)O[C@@H]2C1`, the Percent Effect is 2.65%.
Consider `NC(=O)NCCC(=O)NCc1cccnc1N1CCc2ccccc2C1`, for which the Percent Effect was -1.71%.
As for `c1cnnc(N2CCCC2CNCc2nc(C3CC3)no2)c1` (stereo not given), the Percent Effect was -4.43%.
Take `COc1ccc(C[C@H]2CN(C(=O)CN(C)C)CC[C@H]2OC)cc1`: the Percent Effect worked out at 0.341%.
For `CC(C)N(C)Cc1cnc2n1CCN(CCc1ccccc1)C2`, the Percent Effect stood at 0.605%.
As to `Cc1n[nH]c(=O)c2c(NC(=O)CN3CCCC(C(F)(F)F)C3)oc(C)c12` (stereo not given), the Percent Effect was -2.66%.
In the case of `O=C(NCCCNCC1CNc2ccnn2C1)c1ccccc1` (stereo not given) it was 0.0558%.
`CCC(CNC(=O)c1ccc(Br)o1)N1CCc2ccccc2C1` (stereo not given): the Percent Effect was found to be 1.73%.
`COc1ccc(C2CCCN2S(=O)(=O)N(C)CC(C)C)cc1` (stereo not given): the Percent Effect was determined as 1.67%.
Take `Cc1ccc(F)c(OC2(C(=O)O)CCN(C(=O)N3CCCC3)CC2)c1`: the Percent Effect is -1.17%.
`CCN1CCN(c2ccc(CNC(=O)c3c(C)noc3C)cn2)CC1`: the Percent Effect is -3.84%.
With `Cc1ccc(F)cc1S(=O)(=O)N(C)CC(N)=O`, the Percent Effect was found to be 2.69%.
Next, `CCCNC(=O)CSc1nnc2[nH]c(=O)cc(CC)n12`: -6.58%; `CC(=O)N1CCOCC2(CN(Cc3ccc(C)o3)CCO2)C1` (stereo not given): 1.57%; `CCn1cc(S(=O)(=O)N(C)Cc2c(Br)cnn2CC)c(C)n1`: 3.54%.
In the case of `COCC(=O)NC1CC2(CCN(Cc3ccco3)CC2)c2ccccc21` (stereo not given) it was 5.52%.
As to `CCn1ncc(NC(=O)c2cc(C3CC3)nc3c2c(C)nn3C)c1C`, the Percent Effect is -1.99%.
Turning to `O=C(Nc1ccccc1)C1=CC2(CCNCC2)c2ccccc21`, the Percent Effect turned out to be 1.3%.

These data come from ChEMBL document CHEMBL3988442, “University of Dundee, Small-Polar-MMV Screening Library” (2021).
